From the supplement of paper PMC10849652
The full data set covers some 8,800 targets. This sample favours those with a hit. About 0.5% of all pairs of compound and target were hits.

What follows are targets tested with Cc1cn(-c2cc(NC(=O)c3ccc(C)c(Nc4nccc(-c5cccnc5)n4)c3)cc(C(F)(F)F)c2)cn1 [nilotinib] (assay: log2 fold change, soluble protein after heating vs DMSO (PISA); higher = thermal stabilisation; K562 lysate, 10 uM; active = over 0.2 and 3.5 SD of the protein, either way, in both replicates (recomputed)).
Procedure, shortened: (§1)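 To prepare the extract, K562 pellets were dounce-homogenised in PBS pH 7.4 with 1 mM MgCl2, giving crude material at 1 mg/mL protein. This was treated with 10 μM compound for 30 min, then heated in aliquots for 3 min over 48°C-58°C before pooling and addition of NP-40 to 0.5% at 4°C. Centrifugation at 21,000xg for 90 min left soluble protein in the supernatant, which TMTpro 16plex LC-MS/MS quantified with equalised channel sums. Results are log-two fold changes in thermal stability compared with solvent controls, from duplicates.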

UniProt Q53HL2, sequence (Q53HL2 whole entry, looked up): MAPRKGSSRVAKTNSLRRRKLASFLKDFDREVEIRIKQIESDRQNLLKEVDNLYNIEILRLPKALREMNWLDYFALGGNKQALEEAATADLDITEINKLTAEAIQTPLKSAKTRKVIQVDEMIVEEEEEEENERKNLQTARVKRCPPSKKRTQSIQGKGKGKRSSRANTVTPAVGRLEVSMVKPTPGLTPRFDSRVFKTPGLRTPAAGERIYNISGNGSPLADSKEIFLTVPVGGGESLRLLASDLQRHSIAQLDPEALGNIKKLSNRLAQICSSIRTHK
UniProt Q9C0D2, sequence (Q9C0D2 whole entry, looked up): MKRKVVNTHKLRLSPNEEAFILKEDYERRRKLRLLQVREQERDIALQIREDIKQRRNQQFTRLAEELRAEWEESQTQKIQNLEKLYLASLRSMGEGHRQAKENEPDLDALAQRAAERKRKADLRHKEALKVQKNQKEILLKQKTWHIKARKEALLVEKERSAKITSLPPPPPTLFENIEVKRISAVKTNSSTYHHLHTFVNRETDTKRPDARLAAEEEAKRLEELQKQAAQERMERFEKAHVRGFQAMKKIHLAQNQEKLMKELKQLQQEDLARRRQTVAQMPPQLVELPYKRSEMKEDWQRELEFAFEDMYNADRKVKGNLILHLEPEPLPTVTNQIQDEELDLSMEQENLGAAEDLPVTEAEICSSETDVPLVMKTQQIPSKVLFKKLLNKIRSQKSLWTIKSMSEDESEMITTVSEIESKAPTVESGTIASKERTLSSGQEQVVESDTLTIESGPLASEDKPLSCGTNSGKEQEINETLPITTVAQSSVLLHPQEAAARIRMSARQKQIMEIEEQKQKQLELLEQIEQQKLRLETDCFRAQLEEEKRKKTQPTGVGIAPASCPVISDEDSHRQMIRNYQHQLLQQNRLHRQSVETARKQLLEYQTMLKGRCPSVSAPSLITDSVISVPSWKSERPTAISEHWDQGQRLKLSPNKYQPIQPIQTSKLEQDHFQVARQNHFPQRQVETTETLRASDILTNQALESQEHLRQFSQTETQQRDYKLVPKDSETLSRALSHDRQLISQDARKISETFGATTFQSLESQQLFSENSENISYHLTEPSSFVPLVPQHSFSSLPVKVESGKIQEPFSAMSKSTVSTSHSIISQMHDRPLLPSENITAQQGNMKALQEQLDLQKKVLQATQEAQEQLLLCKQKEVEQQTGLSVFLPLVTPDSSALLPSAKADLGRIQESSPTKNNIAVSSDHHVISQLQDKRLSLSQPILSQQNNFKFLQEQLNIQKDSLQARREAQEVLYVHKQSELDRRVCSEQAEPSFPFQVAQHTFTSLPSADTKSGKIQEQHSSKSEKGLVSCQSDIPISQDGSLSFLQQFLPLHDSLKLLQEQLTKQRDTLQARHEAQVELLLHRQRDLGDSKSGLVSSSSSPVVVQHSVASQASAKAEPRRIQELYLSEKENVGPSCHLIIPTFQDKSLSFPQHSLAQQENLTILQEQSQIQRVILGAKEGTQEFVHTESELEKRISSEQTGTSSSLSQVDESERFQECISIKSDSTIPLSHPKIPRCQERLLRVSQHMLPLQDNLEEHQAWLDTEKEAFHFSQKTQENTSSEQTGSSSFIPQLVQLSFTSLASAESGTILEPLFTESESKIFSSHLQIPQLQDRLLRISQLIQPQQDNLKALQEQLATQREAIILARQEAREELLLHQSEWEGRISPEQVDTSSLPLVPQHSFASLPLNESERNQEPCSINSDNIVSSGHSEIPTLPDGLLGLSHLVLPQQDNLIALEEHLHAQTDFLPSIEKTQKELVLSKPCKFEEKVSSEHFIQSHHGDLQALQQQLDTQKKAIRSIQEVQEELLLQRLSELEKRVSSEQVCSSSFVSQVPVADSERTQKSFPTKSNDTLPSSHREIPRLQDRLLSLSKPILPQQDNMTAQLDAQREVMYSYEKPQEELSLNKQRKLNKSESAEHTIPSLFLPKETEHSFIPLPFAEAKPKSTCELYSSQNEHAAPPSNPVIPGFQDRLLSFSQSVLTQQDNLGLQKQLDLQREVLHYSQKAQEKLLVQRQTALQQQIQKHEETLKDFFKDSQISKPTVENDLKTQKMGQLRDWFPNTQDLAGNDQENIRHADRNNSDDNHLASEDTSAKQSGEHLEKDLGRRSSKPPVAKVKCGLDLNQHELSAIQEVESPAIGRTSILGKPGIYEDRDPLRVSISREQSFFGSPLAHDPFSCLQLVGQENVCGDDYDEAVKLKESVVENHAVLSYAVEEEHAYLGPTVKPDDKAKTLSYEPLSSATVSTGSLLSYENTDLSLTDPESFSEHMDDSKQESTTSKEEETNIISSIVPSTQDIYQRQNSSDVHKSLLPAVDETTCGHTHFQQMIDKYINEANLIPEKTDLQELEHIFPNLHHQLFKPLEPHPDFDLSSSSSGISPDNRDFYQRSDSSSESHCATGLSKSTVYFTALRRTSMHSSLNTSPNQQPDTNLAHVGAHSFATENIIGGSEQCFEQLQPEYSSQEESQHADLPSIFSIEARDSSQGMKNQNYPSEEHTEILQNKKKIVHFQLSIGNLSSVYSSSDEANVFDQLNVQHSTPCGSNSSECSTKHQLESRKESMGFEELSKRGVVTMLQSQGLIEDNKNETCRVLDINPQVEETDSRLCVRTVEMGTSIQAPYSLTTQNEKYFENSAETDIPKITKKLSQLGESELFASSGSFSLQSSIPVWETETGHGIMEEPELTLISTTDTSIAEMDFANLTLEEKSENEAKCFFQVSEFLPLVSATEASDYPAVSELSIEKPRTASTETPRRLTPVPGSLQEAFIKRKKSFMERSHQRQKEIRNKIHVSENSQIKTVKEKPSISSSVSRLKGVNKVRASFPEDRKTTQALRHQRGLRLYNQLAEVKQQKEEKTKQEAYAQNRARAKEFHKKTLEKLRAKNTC
UniProt Q7Z7K6, sequence (Q7Z7K6 whole entry, looked up): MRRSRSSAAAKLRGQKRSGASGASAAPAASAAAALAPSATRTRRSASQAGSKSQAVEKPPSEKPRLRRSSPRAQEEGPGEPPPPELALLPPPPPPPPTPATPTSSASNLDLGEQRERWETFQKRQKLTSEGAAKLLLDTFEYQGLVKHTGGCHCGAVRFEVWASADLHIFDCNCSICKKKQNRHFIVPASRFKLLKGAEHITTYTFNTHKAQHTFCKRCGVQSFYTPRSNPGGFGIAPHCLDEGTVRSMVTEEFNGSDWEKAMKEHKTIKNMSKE
UniProt Q9Y297, sequence (Q9Y297 whole entry, looked up): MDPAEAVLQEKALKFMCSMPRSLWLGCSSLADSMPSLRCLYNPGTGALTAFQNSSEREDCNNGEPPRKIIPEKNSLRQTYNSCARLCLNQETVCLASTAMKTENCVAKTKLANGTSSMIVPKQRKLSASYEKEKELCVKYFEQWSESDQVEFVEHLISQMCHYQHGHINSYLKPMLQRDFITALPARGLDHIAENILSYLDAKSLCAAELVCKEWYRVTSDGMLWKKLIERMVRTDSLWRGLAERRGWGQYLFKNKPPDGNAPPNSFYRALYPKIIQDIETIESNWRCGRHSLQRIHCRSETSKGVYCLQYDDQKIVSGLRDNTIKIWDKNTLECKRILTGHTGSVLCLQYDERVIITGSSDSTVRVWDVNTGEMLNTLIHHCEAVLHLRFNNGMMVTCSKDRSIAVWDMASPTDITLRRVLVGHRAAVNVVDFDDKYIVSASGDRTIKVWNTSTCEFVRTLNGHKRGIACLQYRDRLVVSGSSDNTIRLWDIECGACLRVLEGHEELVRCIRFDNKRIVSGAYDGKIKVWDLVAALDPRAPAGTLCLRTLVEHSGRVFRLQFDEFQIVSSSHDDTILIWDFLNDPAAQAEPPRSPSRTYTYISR
UniProt Q96B23, sequence (Q96B23 whole entry, looked up): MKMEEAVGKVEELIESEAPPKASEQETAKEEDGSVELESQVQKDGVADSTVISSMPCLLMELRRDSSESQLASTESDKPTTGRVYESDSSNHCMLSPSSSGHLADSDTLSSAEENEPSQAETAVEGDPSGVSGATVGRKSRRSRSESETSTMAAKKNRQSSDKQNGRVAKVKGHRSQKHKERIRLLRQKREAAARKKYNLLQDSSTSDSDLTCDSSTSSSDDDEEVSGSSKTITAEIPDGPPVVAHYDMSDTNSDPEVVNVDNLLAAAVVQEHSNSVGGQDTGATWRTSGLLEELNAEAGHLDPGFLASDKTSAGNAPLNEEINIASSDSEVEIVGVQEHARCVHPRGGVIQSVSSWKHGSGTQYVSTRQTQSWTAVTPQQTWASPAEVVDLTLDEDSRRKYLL
UniProt Q1RMZ1, sequence (Q1RMZ1 whole entry, looked up): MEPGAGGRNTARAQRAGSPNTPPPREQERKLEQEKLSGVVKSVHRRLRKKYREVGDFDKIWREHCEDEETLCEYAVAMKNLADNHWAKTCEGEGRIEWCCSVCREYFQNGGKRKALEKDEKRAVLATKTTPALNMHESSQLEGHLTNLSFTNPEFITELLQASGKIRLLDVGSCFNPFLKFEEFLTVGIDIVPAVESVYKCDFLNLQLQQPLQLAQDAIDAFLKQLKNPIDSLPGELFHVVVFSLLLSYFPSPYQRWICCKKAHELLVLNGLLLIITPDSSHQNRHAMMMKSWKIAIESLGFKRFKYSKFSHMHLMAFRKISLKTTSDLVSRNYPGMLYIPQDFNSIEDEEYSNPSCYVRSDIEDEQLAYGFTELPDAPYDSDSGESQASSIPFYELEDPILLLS
UniProt Q16581, sequence (Q16581 whole entry, looked up): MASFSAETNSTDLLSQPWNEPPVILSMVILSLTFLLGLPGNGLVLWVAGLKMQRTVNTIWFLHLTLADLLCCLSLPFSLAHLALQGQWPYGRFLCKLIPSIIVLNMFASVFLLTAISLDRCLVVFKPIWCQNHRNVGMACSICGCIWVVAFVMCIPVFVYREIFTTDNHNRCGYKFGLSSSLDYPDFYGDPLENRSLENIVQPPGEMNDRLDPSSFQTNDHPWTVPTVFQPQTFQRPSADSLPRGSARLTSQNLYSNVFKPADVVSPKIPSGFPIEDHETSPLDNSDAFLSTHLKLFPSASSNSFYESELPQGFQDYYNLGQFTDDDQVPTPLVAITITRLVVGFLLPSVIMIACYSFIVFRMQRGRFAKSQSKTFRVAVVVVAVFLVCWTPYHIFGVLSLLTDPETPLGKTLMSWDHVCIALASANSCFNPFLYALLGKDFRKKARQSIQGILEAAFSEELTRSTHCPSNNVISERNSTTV

Target | log2 fold change
CAPNS1 (UniProt U3KPR7) | -0.166 (inactive)
BTRC (UniProt Q9Y297) | 0.006 (inactive)
CDK2 (UniProt P24941) | -0.01 (inactive)
ATF7IP2 (UniProt Q5U623) | -0.003 (inactive)
C3AR1 (UniProt Q16581) | -0.026 (inactive)
CARHSP1 (UniProt H3BNU9) | -0.196 (inactive)
CDC14A isoform 2 (UniProt Q9UNH5) | -0.076 (inactive)
BMT2 (UniProt Q1RMZ1) | 0.172 (inactive)
CENPV (UniProt Q7Z7K6) | 1.5 (active)
CANX (UniProt D6RHJ3) | -0.055 (inactive)
CDCA8 (UniProt Q53HL2) | 0.03 (inactive)
C18orf25 isoform 2 (UniProt Q96B23) | -0.026 (inactive)
CEP295 isoform 3 (UniProt Q9C0D2) | 0.016 (inactive)
BTK isoform 2 (UniProt Q06187) | 0.016 (inactive)

These targets were tested with Cc1nc(Nc2n[nH]c3c2CN(C(=O)N[C@H](CN(C)C)c2ccccc2)C3(C)C)c2sccc2n1 in the same assay as above.
Procedure, shortened: as §1

Target | log2 fold change
CAPNS1 (UniProt U3KPR7) | -0.416 (inactive)
BTRC (UniProt Q9Y297) | 0.02 (inactive)
ATF7IP2 (UniProt Q5U623) | 0.008 (inactive)
C3AR1 (UniProt Q16581) | 0.286 (inactive)
CARHSP1 (UniProt H3BNU9) | 0.149 (inactive)
CDC14A isoform 2 (UniProt Q9UNH5) | 0.07 (inactive)
BMT2 (UniProt Q1RMZ1) | -0.923 (active)
CENPV (UniProt Q7Z7K6) | -0.184 (inactive)
CANX (UniProt D6RHJ3) | 0.129 (inactive)
BRAF (UniProt P15056) | 0.011 (inactive)
CDCA8 (UniProt Q53HL2) | -0.002 (inactive)
C18orf25 isoform 2 (UniProt Q96B23) | -0.115 (inactive)
CEP295 isoform 3 (UniProt Q9C0D2) | 0.046 (inactive)
BTK isoform 2 (UniProt Q06187) | -0.002 (inactive)

What follows are targets tested with Cc1nc(Nc2ncc(C(=O)Nc3c(C)cccc3Cl)s2)cc(N2CCN(CCO)CC2)n1 [dasatinib] in the same assay as above.
Procedure, shortened: as §1

Target | log2 fold change
CACUL1 (UniProt Q86Y37) | -0.094 (inactive)
CAPNS1 (UniProt K7ES78) | -0.027 (inactive)
B3GALT6 (UniProt Q96L58) | -0.148 (inactive)
C8orf37 (UniProt Q96NL8) | 0.083 (inactive)
ATXN2 (UniProt F8WB05) | 0.035 (inactive)
CEP128 (UniProt Q6ZU80) | -0.168 (inactive)
BCORL1 isoform 3 (UniProt Q5H9F3) | 0.039 (inactive)
CDKN1B (UniProt P46527) | 0.021 (inactive)
ATG4D (UniProt Q86TL0) | -0.037 (inactive)
AUH (UniProt Q13825) | -0.274 (inactive)
CDK2 (UniProt P24941) | 0.018 (inactive)
CCDC85B (UniProt Q15834) | 0.066 (inactive)
ATXN2 (UniProt F8WB06) | -0.074 (inactive)
ATPSCKMT (UniProt Q6P4H8) | 0.052 (inactive)
CCP110 (UniProt O43303) | 0.063 (inactive)
C16orf70 (UniProt Q9BSU1) | 0.042 (inactive)
C8orf88 (UniProt P0DMB2) | 0.07 (inactive)
CDKL5 (UniProt O76039) | -0.095 (inactive)
BICRA (UniProt Q9NZM4) | 0.088 (inactive)
CDCA8 (UniProt Q53HL2) | 0.012 (inactive)
C6orf120 (UniProt Q7Z4R8) | -0.007 (inactive)
C18orf25 isoform 2 (UniProt Q96B23) | -0.025 (inactive)

Each target was assayed with Cc1ncc(-c2ccnc(Nc3ccc(S(C)(=O)=O)cc3)n2)n1C(C)C in the same assay as above.
Procedure, shortened: as §1

Target | log2 fold change
CAPNS1 (UniProt U3KPR7) | 0.226 (inactive)
BTRC (UniProt Q9Y297) | -0.003 (inactive)
ATF7IP2 (UniProt Q5U623) | -0.089 (inactive)
C3AR1 (UniProt Q16581) | -0.111 (inactive)
CARHSP1 (UniProt H3BNU9) | 0.238 (inactive)
CDC14A isoform 2 (UniProt Q9UNH5) | -0.001 (inactive)
BMT2 (UniProt Q1RMZ1) | 0.134 (inactive)
CENPV (UniProt Q7Z7K6) | 0.816 (inactive)
CANX (UniProt D6RHJ3) | 0.191 (inactive)
BRAF (UniProt P15056) | -0.043 (inactive)
CDCA8 (UniProt Q53HL2) | -0.277 (inactive)
C18orf25 isoform 2 (UniProt Q96B23) | -0.291 (inactive)
CEP295 isoform 3 (UniProt Q9C0D2) | 0.006 (inactive)
BTK isoform 2 (UniProt Q06187) | 0.015 (inactive)

What follows are targets tested with Cn1cc(-c2ccc3c(c2)CCN3C(=O)Cc2cccc(C(F)(F)F)c2)c2c(N)ncnc21 in the same assay as above.
Procedure, shortened: as §1

Target | log2 fold change
CACUL1 (UniProt Q86Y37) | 0.157 (inactive)
CAPNS1 (UniProt K7ES78) | -0.006 (inactive)
B3GALT6 (UniProt Q96L58) | 0.233 (inactive)
C8orf37 (UniProt Q96NL8) | 0.056 (inactive)
ATXN2 (UniProt F8WB05) | -0.058 (inactive)
CEP128 (UniProt Q6ZU80) | 0.041 (inactive)
BCORL1 isoform 3 (UniProt Q5H9F3) | -0.09 (inactive)
CDKN1B (UniProt P46527) | 0.034 (inactive)
ATG4D (UniProt Q86TL0) | -0.57 (active)
AUH (UniProt Q13825) | 0.14 (inactive)
CDK2 (UniProt P24941) | 0.01 (inactive)
CCDC85B (UniProt Q15834) | -0.034 (inactive)
ATXN2 (UniProt F8WB06) | -0.053 (inactive)
ATPSCKMT (UniProt Q6P4H8) | -0.021 (inactive)
CCP110 (UniProt O43303) | -0.01 (inactive)
C16orf70 (UniProt Q9BSU1) | -0.091 (inactive)
C8orf88 (UniProt P0DMB2) | -0.134 (inactive)
CDKL5 (UniProt O76039) | 0.188 (inactive)
BICRA (UniProt Q9NZM4) | -0.1 (inactive)
BRAF (UniProt P15056) | 0.002 (inactive)
CDCA8 (UniProt Q53HL2) | -0.011 (inactive)
C6orf120 (UniProt Q7Z4R8) | 0.147 (inactive)
C18orf25 isoform 2 (UniProt Q96B23) | -0.056 (inactive)
BTK isoform 2 (UniProt Q06187) | -0.005 (inactive)
